One may read the inhibition as the change of the read-out against control, counted positive when it falls.

The campaign covered roughly 650,000 compounds. About 5,900 (0.91%) were called active. The entries come from a sample that favours actives as a whole. Unmarked numbers belong to inactive results. No stated cut-off is given here; in the data, active means inhibition above about 50%; inactive means the rest.

Microphthalmia-associated transcription factor (Homo sapiens), sequence (O75030 whole entry, looked up): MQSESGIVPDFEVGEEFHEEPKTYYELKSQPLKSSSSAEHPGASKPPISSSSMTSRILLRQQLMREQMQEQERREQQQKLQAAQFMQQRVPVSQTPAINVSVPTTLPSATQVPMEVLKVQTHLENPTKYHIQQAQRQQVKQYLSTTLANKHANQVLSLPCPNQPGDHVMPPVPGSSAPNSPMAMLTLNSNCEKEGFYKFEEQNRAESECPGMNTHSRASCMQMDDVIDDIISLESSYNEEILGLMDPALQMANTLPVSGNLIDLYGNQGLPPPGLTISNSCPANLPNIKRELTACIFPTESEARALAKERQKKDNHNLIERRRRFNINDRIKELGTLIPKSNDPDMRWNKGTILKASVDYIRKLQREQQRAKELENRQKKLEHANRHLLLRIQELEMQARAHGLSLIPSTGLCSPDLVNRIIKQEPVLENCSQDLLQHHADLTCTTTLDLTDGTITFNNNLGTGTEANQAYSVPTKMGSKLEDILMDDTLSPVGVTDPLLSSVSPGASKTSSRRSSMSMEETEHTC

The experiment has as its target Microphthalmia-associated transcription factor (Homo sapiens) (UniProt O75030). As to the kind of experiment: MITF inhibitors, primary screen, biochemical, AlphaScreen, human (AID 1259374).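 Further: 0% = vehicle wells with protein.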 Particulars: AlphaScreen MITF homodimerization, bead proximity signal; at 2.6 µM; active compounds read high.
`O=C(NCCOc1ccccc1)c1cc(-c2ccccc2)nc2c(Cl)cccc12`: the inhibition is -8.8%. Turning to `CNC(=O)c1ccccc1Nc1cc(Nc2ccc(N3CCOCC3)cc2OC)ncc1F`, the inhibition is 4.9%. `COc1cc(C2C3=C(Nc4[nH]c(=O)[nH]c(=O)c42)C(=O)CC(C)(C)C3)ccc1O` (stereo unspecified): the inhibition is -4.39%. With `Cc1ccc(C(NC(=O)Cc2ccccc2)c2ccc3cccnc3c2O)cc1` (stereo unspecified), the inhibition is 3.27%. As for `Cc1ccc(C(=O)NNC(=O)C2Cc3ccccc3CN2C(=O)c2ccco2)cc1` (stereo unspecified), the inhibition was 3.81%. For `COCCNCC(=O)Nc1cccc(C)c1C` the value was -3.31%; for `CCc1ccc(NC(=O)CS(=O)CC(=O)N2CCN(c3ccccc3F)CC2)cc1` (stereo unspecified), -10.3%. Regarding `Cc1ccc(NC(=O)CC[C@H]2CN(Cc3ccncc3)CC[C@H]2N2CCOCC2)cc1`, the inhibition is -7.04%. In the case of `CC(C)n1c(N2CCOCC2)nc2c(Nc3ccc(Oc4ccccc4)cc3)ncnc21` it was 9.27%. In the case of `Cc1ccn2cc(-c3ccc(NS(=O)(=O)c4ccc(I)cc4)cc3)nc2n1` it was -8%; in that of `CCN(CC)CC(=O)Nc1c2c(nc3ccccc13)N(c1cccc(C)c1)CC2`, 65.6% (active); in that of `CCS(=O)(=O)N1CCN(C2CCCCC2C)CC1` (stereo unspecified), 51.2% (active). As to `Nc1ccc(S(=O)(=O)O)c2cc(S(=O)(=O)O)cc(O)c12`, the inhibition is 63.3% (active). As for `C/C(=N\c1ccccn1)c1c(O)c2ccccc2oc1=O`, the inhibition is 5.79%. In the case of `CCNc1cc(NCCO)c2noc3c2c1C(=O)c1ccccc1-3`, the inhibition was 27.5%. For `CN1CCN(CC(O)COc2ccc3ccccc3c2)CC1` (stereo unspecified), the inhibition was 18.6%. On to `Cc1ccc(CN2CCN(Cc3ccncc3)CC2)cc1`, for which the inhibition is 77.5% (active).

As to `CCN(CC)CC(=O)Nc1nn(-c2ccccc2)nc1C(N)=O`, the inhibition was -0.44%. In the case of `CCS(=O)(=O)N1CCN(c2cccc(Cl)c2)CC1` it was -3.13%; in that of `COC(=O)c1sc(NC(=O)c2cccc(OC)c2OC)c(C#N)c1C`, 15.6%. Turning to `COc1ccc(C(CNCc2cc(=O)oc3cc4c(cc23)CCC4)N2CCOCC2)cc1` (stereo unspecified), the inhibition is 85.3% (active). Turning to `Cc1ccc(NC(=O)C(C)C2Sc3ccccc3NC2=O)c(C)c1` (stereo unspecified), the inhibition is 9.32%. In the case of `CC(C)CC(C(=O)O)N1C(=O)c2ccccc2C1=O` (stereo unspecified), the inhibition is 6.74%. For `Nc1nc(NCCO)cc(Nc2ccc(C(F)(F)F)cc2)n1` the value was -1.49%; for `CC(=O)N1CCN(C(=O)c2ccc(N3CC4CC(C3)c3cccc(=O)n3C4)c(NC(=O)c3cccnc3)c2)CC1` (stereo unspecified), 60% (active). In the case of `Cc1cc(N2CCCC2)nc(Nc2ccc(NC(=O)c3c(F)cccc3Cl)cc2)n1` it was 8.34%. For `COc1ccc(C2CC(=O)C3=C(C2)Nc2ccccc2N(C(=O)c2ccc(Cl)c(Cl)c2)C3c2ccc(C)cc2)cc1` (stereo unspecified) the value was -2.68%; for `COC(=O)c1cccc(NC(=O)c2ccccc2NS(=O)(=O)c2ccc(C)cc2)c1C`, -6.07%; for `Cc1c(Cl)cccc1NC(=O)c1cc(S(=O)(=O)N2CCC(C)CC2)ccc1F`, 1.77%. For the compound `O=[N+]([O-])c1c(Cl)cc(Cl)c2nsnc12`, the inhibition is 1.42%. In the case of `Cc1cc(-n2c(C)nc3ccccc3c2=O)ccc1NS(=O)(=O)c1ccccc1`, the inhibition was -5.82%. On to `COc1cccc(CN2CCC(C(=O)NCCc3ccccc3)CC2)c1`, for which the inhibition is 54.9% (active). For `CCNC(=O)CSc1ccc(C)cc1` the value was 1.07%; for `CC(C)n1cnc2c(NCc3ccccc3)nc(Nc3ccncn3)nc21`, 10%. As to `COCCCNC(=O)Nc1ccc([N+](=O)[O-])cc1`, the inhibition is 6.26%.

For the compound `COc1ccc(N(CC(=O)N2CCN(C)CC2)S(C)(=O)=O)cc1`, the inhibition is 13.7%.

`Cc1ccc2c(c1)-c1onc(C(=O)Nc3ccc(Cl)cn3)c1CO2`: the inhibition was 12.1%.

Regarding `Cc1[nH]c2ccccc2c1CN1CCN(Cc2ccc3c(c2)OCO3)CC1`, the inhibition was 38.3%. For `CCCN(CCC)C(=O)C(Cc1ccccc1)N1C(=O)C2C3C=CC(C3)C2C1=O` (stereo unspecified) the value was -7.73%; for `COc1ccc2c(c1)CC(C(=O)Nc1ccc(-c3cn[nH]c3)cc1OCCN(C)C)CO2` (stereo unspecified), 3.86%; for `COc1cc(/C=C2/NC(=O)N(c3ccccc3)C2=O)cc(OC)c1O`, -14.5%. For `Cc1nc(-c2cncc(Br)c2)cc(N2CCC(O)CC2)n1` the value was 3.37%. In the case of `O=C1O/C(=C(\c2cccc3ccccc23)[N+](=O)[O-])c2ccccc21`, the inhibition was 7.98%. For `COc1ccc(N2CCN(Cc3coc4ccc(Cl)cc4c3=O)CC2)cc1`, the inhibition is 10.4%. In the case of `Cc1cc(NC(=O)c2ccco2)ncc1NC(=O)c1cnccn1` it was 6.96%. For `CCC(CO)NCC(O)COCc1ccc(Cl)cc1` (stereo unspecified) the value was -4.49%; for `CC1=C(C#N)C(=O)NC(=O)/C1=C/c1ccc(-c2ccc(Cl)cc2Cl)o1`, 13.9%; for `CC1CCCCC1NC(=O)CSc1nnc(-c2ccncc2)n1CCCN(C)C` (stereo unspecified), 85.7% (active). For `Cc1ccc2c(c1)-c1c(cnn1CC(=O)NCc1ccccn1)CO2` the value was -4%; for `CC(C)C(Nc1nc(N2CCC[C@H]2C(=O)O)ccc1[N+](=O)[O-])C(=O)O` (stereo partly specified), 4.19%.

In the case of `O=C1CCN(Cc2cccnc2)CCN1Cc1c(F)cc(F)cc1F`, the inhibition is 10.8%. With `CC(=O)N1CCN(CC(=O)Nc2ccc(C)c(F)c2)CC1`, the inhibition is 52.6% (active). For `O=C(Nc1sc2c(c1C(=O)Nc1ccccc1)CCCCC2)c1ccncc1` the value was 17.1%. `COc1cc(CN2CCC(O)CC2)ccc1OCc1ccccc1`: the inhibition was -15%. On to `COc1cc(OC)c(OC)cc1CN1CCN(C(=O)c2ccccc2F)CC1`, for which the inhibition is 17.8%. In the case of `O=C(COc1ccc(Cl)cc1)N/N=C/c1ccc([N+](=O)[O-])c(O)c1` it was -8.51%. In the case of `COc1ccc(/C=C2/C(=O)NC(=O)N(c3ccccc3C)C2=O)cc1OC`, the inhibition is 1.35%. As for `Cc1ccc(OCCN2CCNCC2)c(Cl)c1`, the inhibition is 36.1%. In the case of `COCCCN1C(=O)c2cccc3c(C(=O)c4ccccc4)ccc(c23)C1=O` it was 64.3% (active); in that of `CC1=CCC(C(=O)O)(C(=O)N/N=C/C2=C(O)CC(C)(C)CC2=O)CC1c1ccccc1` (stereo unspecified), 45.2%. For the compound `COc1cc(OC)c(OC)cc1CN1CCN(C(=O)c2cccs2)CC1`, the inhibition was 35.6%. For `COc1ccc2c(c1)CC(C(=O)Nc1ccc(-c3cn[nH]c3)cc1OCC(N)=O)CO2` (stereo unspecified) the value was 52.7% (active). For `COc1ccc(CN(C)CC(=O)N2CCc3ccccc32)cc1OC` the value was 0.1%.

Take `Cc1ccc(C)c(OCCN2CCOCC2)c1C`: the inhibition was 54.9% (active).

As to `CN(CCc1ccccn1)CC(=O)N1CCc2ccccc21`, the inhibition is 93% (active). In the case of `CS(=O)(=O)Nc1ccc(C(=O)Nc2ccc(Br)c(Cl)c2)cc1` it was 11.7%; in that of `Cc1cc(OCCN2CCOCC2)nc(N2CCOCC2)n1`, 5.58%; in that of `O=C(Nc1nc(-c2ccc(Br)cc2)cs1)N1CCOCC1`, 6.09%. Turning to `Cc1ccc(/C=C2\SC(=S)N(C(C)C(=O)O)C2=O)o1` (stereo unspecified), the inhibition was 69.4% (active). In the case of `O=C(COc1ccc(Cl)cc1Cl)Nc1cccc(Br)c1` it was -1.08%; in that of `O=C1NC(c2c(F)cccc2Cl)C(C(=O)c2cccs2)C(O)(C(F)(F)F)N1` (stereo unspecified), -3.71%. For `COc1ccc(OC)c(CN2CCN(C3CCCCCC3)CC2)c1`, the inhibition is 49.2%.

Consider `COC(=O)c1ccc(C2C(C(=O)OCCOc3ccccc3)=C(C)NC3=C2C(=O)CCC3)cc1` (stereo unspecified), for which the inhibition was 0.05%. In the case of `CNC(=O)c1c(NC(=O)C2CCCCC2)sc2c1CCC(C)C2` (stereo unspecified) it was -7.36%. In the case of `O=C(CN1CCSCC1)N/N=C/c1ccc(F)cc1` it was 47%. As to `CCN(CCN(C)C)Cc1c(Cl)cccc1Cl`, the inhibition is 56.6% (active). As to `COc1cc(CN2CCOCC2)cc(OC)c1OC`, the inhibition was 5.88%. For `Cc1nc(NC2CC2)cc(-c2ccc(F)cc2)n1` the value was 52.6% (active); for `COc1ccccc1N(CN1CCCC1=O)C(=O)c1cc(C)cc(C)c1`, 3.77%.

With `O=C(COc1ccccc1)Nc1ccc(N2CCC(NCCc3cccs3)CC2)cc1`, the inhibition was 8.32%. In the case of `Cc1ccc(NC(=O)c2ccc(NC(N)=O)cc2)cc1` it was -11%; in that of `CCN1CCN(CC(=O)N/N=C/c2cccc(Cl)c2)CC1`, 57.4% (active). With `CCOC(=O)C1CCN(C(=O)c2ccc(N3CC4CC(C3)c3cccc(=O)n3C4)c(NC(=O)c3cccnc3)c2)CC1` (stereo unspecified), the inhibition was -0.93%.

On to `COc1cc2nc(-c3cccc(C(C)=O)c3)nc(Nc3ccc(N4CCOCC4)cc3)c2cc1OC`, for which the inhibition is 1.79%. In the case of `NS(=O)(=O)c1ccc2nc(NC(=O)COc3ccccc3)sc2c1` it was 5.22%; in that of `O=C1OCCN1c1ccc(Nc2nccc(-c3cc(N4CCOCC4)cc([N+](=O)[O-])c3)n2)cc1`, 0.11%; in that of `CCN(CC)C(=O)C1CCCN(Cc2ccc([N+](=O)[O-])cc2)C1` (stereo unspecified), 27.7%.

Regarding `COc1ccc(-c2nc(N)c3[nH]cnc3n2)cc1`, the inhibition was -0.37%. In the case of `C=CCNC(=O)c1sc(=S)n(CC)c1N` it was 60.2% (active); in that of `COc1cccc(/C=C(\C#N)c2nc3ccc(C)cc3[nH]2)c1OC`, 7.46%. As to `O=C(NC1CCCCCC1)C1CCN(S(=O)(=O)c2cccc3nsnc23)CC1`, the inhibition was -4.57%. For `CCNCc1ccc(OCC(=O)Nc2ccc(OC)cc2)c(OC)c1` the value was -12.6%; for `O=C(CCc1ccc2c(c1)OCO2)N1CCC(c2[nH]ncc2-c2ccccc2)CC1`, -0.09%; for `CC(C)N1CCC(N2CCN(Cc3cc(F)ccc3F)CC2CCO)CC1` (stereo unspecified), 5.34%.

Take `COc1cccc(C(=O)N2CCN(C(=O)c3cccc(OC)c3)CC2)c1`: the inhibition is -5.18%. For `C=CCn1c(SCC(=O)Nc2nc3ccccc3s2)nc(O)cc1=O` the value was 67% (active).

The record behind these values is PubChem BioAssay AID1259374 (The Scripps Research Institute Molecular Screening Center, 2018).
